Bioassay records (PubChem)
A1 inh: inhibitors of the anti-apoptotic protein A1, read as caspase activation; MEF A1-2A-BIM cells, Caspase-Glo 3/7 luminescence, 3 h; percent of clofoctol response, vehicle zero; caspase activation, % (test concentration not listed); 330,000 tested, 0.066% active; AID 2462;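 active means over half of replicate activation scores above 10%, or exactly half above 10 with the replicate mean above 10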
NTR1 agonist: activates human neurotensin receptor 1; P30989; NTR1-U2OS beta-arrestin-GFP spot imaging, agonist mode; activation, % at 20 µM; 330,000 tested, 0.17% active; AID 493036;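 active means activation at or above 40% of the spot to cytoplasm intensity ratio, with at least 20 cells analyzed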;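 further: 0% = DMSO without peptide and 100% = 100 nM NTR1 peptide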
NOD2-RIPK2 inh: inhibitors of human NOD2-RIPK2 interaction; O43353; CHO BLA complementation NOD2-RIPK2, CCF4 ratio; inhibition, % at 4.98 µM; 360,000 tested, 0.38% active; in the data active means inhibition above about 21%;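 further: 0% = vehicle only and 100% = reference blocker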
TLR9-MyD88 block: blocks human TLR9 binding to MyD88; CHO BLA complementation TLR9-MyD88, CCF4 FRET ratio; inhibition, % at 4.98 µM; 340,000 tested, 0.21% active;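 active means inhibition above the mean over all tested compounds plus 3 SD, cut at about 21% in these data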;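 further: 0% = DMSO only wells and 100% = clavulanate BLA inhibitor control wells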
Beta2AR agonist: activates human beta-2 adrenergic receptor causing internalization. Am2.2-beta2AR cells, FAP receptor internalization, flow cytometry. response, % (test concentration not listed). 340,000 tested, 0.43% active;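 active means response above a set limit, near 3 SD of response in nonfluorescent compounds, cut at about 42% in these data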
TLR4-MyD88 BLA: blocks binding of human TLR4 to MyD88; HeLa CL3-4 TLR4/MyD88 BLA complementation, FRET ratio; inhibition, % at 8.4 µM; 200,000 tested, 0.18% active; in the data active means inhibition above about 25%;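 further: 0% = vehicle and 100% = reference inhibitor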
NTR1 ag confirm: confirmation of agonists of human NTR1; shares compounds with NTR1 agonist; NTR1-U2OS beta-arrestin-GFP translocation imaging; activation, % at 20 µM; 480 tested, 38% active;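 active means mean activation at 20 µM of at least 40%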;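 further: 0% = DMSO without peptide and 100% = 100 nM NTR1 peptide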
B2AR ag CP1: activates human beta-2 adrenergic receptor | percent response (surface receptor), % at 10 µM | shares compounds with Beta2AR agonist | AID 540358 | 1,100 tested, 25% active | Am2.2-beta2AR cells, FAP surface receptor, flow cytometry; stronger effect = lower value;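 active means surface receptor percent response at or below 58%, roughly 3 SD from nonfluorescent compounds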
B2AR FAP counter: flagged in Am2.2 fluorescence counterscreen for beta-2AR agonists | shares compounds with Beta2AR agonist | Am2.2 cells, FAP fluorogen flow cytometry; stronger effect = lower value | calls only at 10 µM | 1,100 tested, under 10 active | AID 588765;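 active means percent response below a set limit in fluorescence channel 1 and below 50% in channel 8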
NOD2-RIPK2 conf: confirmation of human NOD2-RIPK2 interaction inhibitors | 1,200 tested, 70% active | AID 624370 | CHO cells, NOD2-RIPK2 BLA complementation, CCF4 FRET | inhibition, % at 4.98 µM | shares compounds with NOD2-RIPK2 inh;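 active means mean inhibition across replicates above a set limit taken from the earlier primary screen, cut at about 21% in these data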;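 further: 0% = DMSO-only wells and the high end = clavulanate BLA-blocked wells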
BLA counter: counter-screen for NOD2-RIPK2 interaction inhibitors: BLA reporter; shares compounds with NOD2-RIPK2 inh; CHO BLA reporter, CCF4 FRET ratio, counterscreen; inhibition, % at 4.98 µM; 1,200 tested, 57% active;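 active means mean inhibition above the low-control mean inhibition plus three low-control SD, cut at about 11% in these data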;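 further: 0% = DMSO only wells and 100% = clavulanate high control wells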
Starred values were filed as active, the others as inactive. Most compounds without a hit are left out; they make up all but 0.97% or so of the library.

Screening Cc1cc(S(=O)(=O)N2CCCCC2)ccc1OCC(=O)Nc1ccccc1 returned A1 inh -1, NTR1 agonist 1, NOD2-RIPK2 inh -5, TLR9-MyD88 block -3, Beta2AR agonist 10, B2AR ag CP1 102 and B2AR FAP counter inactive.
For O=C(O)c1ccccc1C(=O)c1ccc(-c2ccccc2)cc1 the results were A1 inh 2, NTR1 agonist -1, NOD2-RIPK2 inh -10, TLR9-MyD88 block -5 and Beta2AR agonist -3.
For O=C(c1ccc(Br)cc1)C(CN1CCOCC1)c1ccccc1 (stereo not given) the results were A1 inh 0, NTR1 agonist 60*, NOD2-RIPK2 inh 26*, TLR9-MyD88 block 14, Beta2AR agonist 21, NTR1 ag confirm 71*, NOD2-RIPK2 conf 27* and BLA counter -3.
`O=C(O)c1ccc(CSc2nnc(-c3ccc(Cl)cc3)o2)cc1` gave A1 inh -1, NTR1 agonist 1, NOD2-RIPK2 inh -9, TLR9-MyD88 block -1 and Beta2AR agonist 6.
Screening O=C(COc1ccccc1)NCC(=O)N/N=C/c1ccc(O)cc1O returned A1 inh 2, NTR1 agonist 42*, NOD2-RIPK2 inh -2, TLR9-MyD88 block -6, Beta2AR agonist 4 and NTR1 ag confirm 40.
`Cc1cc(S(=O)(=O)N2CCOCC2)ccc1OCC(=O)Nc1ccc(F)cc1` gave A1 inh 0, NTR1 agonist -2, NOD2-RIPK2 inh 3, TLR9-MyD88 block -10, Beta2AR agonist 3, B2AR ag CP1 112 and B2AR FAP counter inactive.
`CC(Nc1nc(-c2cccnc2)nc2ccccc12)c1ccccc1` (stereo not given) gave NOD2-RIPK2 inh 3 and TLR9-MyD88 block 4.
CCCCCCCCCn1c2c(c(=N)c3c1CCC3)CCCC2 was read as NTR1 agonist 72*, NOD2-RIPK2 inh 24*, Beta2AR agonist 80*, TLR4-MyD88 BLA 17, NTR1 ag confirm 79*, B2AR ag CP1 103 and B2AR FAP counter inactive.
For Nc1c(C(=O)Nc2ccc(S(=O)(=O)N3CCCC3)cc2)sc2nc3ccc(OC(F)(F)F)cc3cc12 the results were A1 inh 15*, NTR1 agonist 87*, NOD2-RIPK2 inh -12, TLR9-MyD88 block 1, Beta2AR agonist -4, TLR4-MyD88 BLA 4 and NTR1 ag confirm 22.
`CNC(=O)c1cccc(NC(=O)c2cc(-c3ccccc3)nc3c2cnn3C(C)C)c1` gave A1 inh -1, NTR1 agonist 55*, NOD2-RIPK2 inh 2, TLR9-MyD88 block 8, Beta2AR agonist 15 and NTR1 ag confirm 33.
CC[C@@H](C)[C@H](CN[C@H](CNC)[C@@H](C)O)NCCc1ccc(OC)cc1 was read as A1 inh 1, NTR1 agonist -2, NOD2-RIPK2 inh 8, TLR9-MyD88 block 1 and Beta2AR agonist 0.
CCc1ccc2c(c1)/C(=C/C(=O)c1cccs1)C(=O)N2 was read as A1 inh 0, NTR1 agonist 42*, NOD2-RIPK2 inh 47*, TLR9-MyD88 block 11, Beta2AR agonist 78*, TLR4-MyD88 BLA 17, NTR1 ag confirm 57*, NOD2-RIPK2 conf 42* and BLA counter 2.
Screening CCC1CCCCN1C(=S)NC(=O)c1ccc(F)c(S(=O)(=O)N2CCOCC2)c1 (stereo not given) returned A1 inh 0, NTR1 agonist 0, NOD2-RIPK2 inh 6, TLR9-MyD88 block 0, Beta2AR agonist -5 and TLR4-MyD88 BLA -2.
Screening Cn1ccnc1Sc1cc(NCCCO)c([N+](=O)[O-])c2nonc12 returned A1 inh 0, NTR1 agonist 45*, NOD2-RIPK2 inh 27*, TLR9-MyD88 block 13, Beta2AR agonist 46*, TLR4-MyD88 BLA 4, NTR1 ag confirm 72*, NOD2-RIPK2 conf 31* and BLA counter 8.
`CCCCn1c(N)c(N(CC(C)C)C(=O)C2CC(=O)N(CCc3ccccc3)C2)c(=O)[nH]c1=O` (stereo not given) gave A1 inh -2, NTR1 agonist 1, NOD2-RIPK2 inh -5, TLR9-MyD88 block -15 and Beta2AR agonist 4.
`Cc1cccc(C(=O)OCC(=O)NCc2cccs2)c1` gave A1 inh 0, NTR1 agonist 0, NOD2-RIPK2 inh -3, TLR9-MyD88 block -7, Beta2AR agonist -8 and TLR4-MyD88 BLA 8.
For O=C1Nc2cc(C(=O)NCCCN3CCOCC3)ccc2S/C1=C/c1cccc(Cl)c1 the results were A1 inh 0, NTR1 agonist 44*, NOD2-RIPK2 inh -5, TLR9-MyD88 block 3, Beta2AR agonist 20 and NTR1 ag confirm 4.
Screening Cc1ccc(-n2ncc3c(N4CCN(c5ccccc5)CC4)ncnc32)c(C)c1 returned A1 inh 0, NTR1 agonist 62*, NOD2-RIPK2 inh 2, TLR9-MyD88 block -3, Beta2AR agonist 28, TLR4-MyD88 BLA 15 and NTR1 ag confirm 61*.
`CCOC(=O)c1sc(-c2cccc(C(F)(F)F)c2)nc1O` gave A1 inh 0, NTR1 agonist 0, NOD2-RIPK2 inh 9, TLR9-MyD88 block 11 and Beta2AR agonist 1.
`O=C(/C=C/c1cccc(OCc2ccccc2)c1)c1cccnc1` gave A1 inh -1, NTR1 agonist 54*, NOD2-RIPK2 inh -6, TLR9-MyD88 block 1, Beta2AR agonist -8, TLR4-MyD88 BLA 23 and NTR1 ag confirm 2.
For O=c1cnnc(N/N=C/c2ccccn2)[nH]1 the results were A1 inh 0, NTR1 agonist -1, NOD2-RIPK2 inh 0, TLR9-MyD88 block 0 and Beta2AR agonist -9.
